Screening results from PubChem.
Abeta rescue = restores growth of yeast expressing A-beta42 peptide | yeast expressing A-beta42, growth rescue, OD600, 48 h; response scale: 0% DMSO, 100% iron-clioquinol control | Potency, µM (doses to about 46.1 µM), usual class: activators | actives 0.063% (n = 410,000) | AID 1347071; also: nearly all actives have a fitted effect of over 55% in size
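Growth rescue measured by 600 nm absorbance after 48 h yeast culture at 30 C with compound. Values normalized between DMSO and an equimolar ferric chloride plus clioquinol control.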
FUS suppressor = suppressors of FUS proteinopathy in yeast; S. cerevisiae FUS-expressing, growth rescue, OD600, 24 h; Potency, µM (top dose mostly 76.6 µM), hits mostly activators; actives 0.24% (n = 390,000); AID 1347120;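 also: plate controls were DMSO vehicle for no effect and reference control for full effect; nearly all actives have a fitted effect of over 55% in size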
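Yeast expressing FUS under galactose induction, OD 0.005 in 2% galactose medium; compounds in a dilution series, 24 h at 30C. Growth rescue by absorbance at 600 nm; CP55940 positive control, DMSO negative.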
Mm-Cpn inhibitor = M. maripaludis TRiC chaperonin inhibition. purified Mm-Cpn ATPase, ADP Transcreener TR-FRET. Potency, µM (titrated, usually from 76.9 µM), without a hit: top-dose activity, negative = inhibition, hits mostly inhibitors. actives 0.031% (n = 330,000). AID 504842; also: % is scaled to controls: 0 for no effect and ±100 for the full control effect; nearly all actives have a fitted effect of over 80% in size
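25 nM Mm-CPN + cpd, 10 min 37°C; + 10 uM ATP, 30 min 37°C; buffer 30 mM Tris pH 7.4, 100 mM KCl, 5 mM MgCl2, 1 mM DTT; Transcreener ADP HTRF detection 30 min RT.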
ClpP mod = qHTS Assay for Activators of ClpP | ATP-dependent Clp protease proteolytic subunit (Bacillus subtilis (strain 168)), P80244 | purified B. subtilis ClpP, FRET peptide cleavage, 20 min | Potency, µM (top dose mostly 57.5 µM), for inactives: top-dose activity change, negative = active | actives 1.9% (n = 340,000); active = well fitted falling curve with a large enough effect; inconclusive = small, poorly fitted or top-dose-only effect; inactive = no such curve, though single readings can be large or run the other way; also: the source files actives as falling curves though it sought activators and does not explain the sign; nearly all actives have a fitted effect of over 65% in size
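ClpP 10 microg/mL final, pH 8 Tris/KCl buffer with BSA, glycerol, Tween-20; compound pinned in; FRET-FV substrate; RT 20 min; Ex320/Em430; ΔFRET vs ADEP 5.8 microM, DMSO, no enzyme.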
aSyn rescue = inhibitors of alpha-synuclein toxicity in yeast; Yeast expressing alpha-synuclein, growth rescue, BacTiter-Glo, 24 h; Potency, µM (series often up to 46.1 µM), for inactives: top-dose growth rescue (activation), most hits filed as activators; actives 0.14% (n = 370,000); AID 652106; also: % of control where 0% means no effect; nearly all actives have a fitted effect of over 65% in size
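Galactose-induced alpha-syn yeast (OD600=0.02, raffinose-pregrown) + pinned cpd, 24 hr, 30 deg C; growth by BacTiter-Glo luminescence. Growth restoration scores as activation.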
TDP-43 yeast inh = TDP-43 toxicity inhibition in yeast. TDP-43 expressing yeast growth rescue, BacTiter-Glo, 24 h. Potency, µM (doses to about 46.1 µM), for inactives: top-dose growth rescue (activation), most hits filed as activators. actives 1.8% (n = 410,000). AID 652104; also: % of control where 0% means no effect; nearly all actives have a fitted effect of over 50% in size
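Yeast expressing TDP-43 (pregrown in raffinose, seeded at OD600=0.02 in galactose medium) exposed to compounds 24 hr at 30 deg C. Growth read by BacTiter-Glo luminescence; rescue of toxicity appears as increased signal.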
* hit, by the source's call; i = inactive; ? = inconclusive; nt = not tested or not shown; ! = not active in a repeat. In the library only some 3.6% were active in any assay of this set; here they are far more common. Unless noted, calls follow the shape of the dose curve; as a rule, active = well fitted curve in the direction sought with a large enough effect; inconclusive = small, poorly fitted or top-dose-only effect, or another doubt; inactive = no such curve, though single readings can be large; an effect the other way counts as inactive or inconclusive. Potency is read from the fitted curve at half-maximal effect.

SMILES	Abeta rescue	FUS suppressor	Mm-Cpn inhibitor	ClpP mod	aSyn rescue	TDP-43 yeast inh
CCOc1ccc(Br)cc1C1C(C(=O)Nc2ccccc2OC)=C(C)Nc2nnnn21 (stereo not drawn)	i	i	nt	-3%	nt	0%
COCCCn1c(C(=O)N2CCOCC2)cc2c(=O)n3cccc(C)c3nc21	i	i	nt	28µM*	9%	24%
O=C(Nc1nc(-c2ccccn2)cs1)c1ccco1	?	i	1%	nt	18µM*	-8%
CS(=O)(=O)Nc1ccccc1C(=O)OCC(=O)N1CCC(c2ccccc2)=N1	i	?	?	-16%	-10%	25µM*
COc1cccc(Cn2c(CNS(=O)(=O)c3ccc4c(c3)CCCC4)nc3cccnc32)c1	i	?	nt	-8%	nt	21%
CCCc1nc2sc3c(=O)n(N)cnc3c2c2c1COC(C)(C)C2	nt	nt	1%	nt	nt	nt
CCN1CCCC1Cn1cnc2c([nH]c3cccc(Cl)c32)c1=O (stereo not drawn)	i	?	-1%	32µM*	-30%	-29%
O=C(c1cnn(-c2ccccc2)c1)c1cc(Br)ccc1O	i	nt	-4%	3%	-2%	5%
Cc1ccc(CN2CCCCC(NC(=O)c3cccc([N+](=O)[O-])c3)C2=O)cc1 (stereo not drawn)	nt	i	nt	nt	nt	nt
Cn1cnc(S(=O)(=O)NCc2ccccc2)c1	i	nt	-5%	1%	-3%	11%
N/C(=N\OC(=O)c1ccccc1)c1cccnc1	i	i	-2%	-1%	-8%	16%
O=C(COc1ccc(Br)cc1)N1CCN(c2ccc([N+](=O)[O-])c(N3CCCCC3)c2)CC1	i	i	0%	-2%	11%	8.9µM*
O=C(CCS(=O)(=O)Cc1ccccc1)N1CCN(c2ccccc2)CC1	i	i	1%	1%	0%	-11%
COc1ccccc1N(C)S(=O)(=O)c1ccc(Cl)c(C(=O)N2CCC2)c1	i	i	0%	18µM*	0%	16%
C(=C\c1nc2ccccc2s1)/c1ccc2c(c1)OCO2	nt	nt	nt	4%	-27%	nt
Cc1cccc2sc(NC(=O)CN(C)S(=O)(=O)c3cccs3)nc12	i	i	0%	-3%	22%	16µM*
O=C(CC1(O)C(=O)N(CCc2ccccc2)c2ccc(Br)cc21)c1ccccc1 (stereo not drawn)	i	i	nt	-1%	-13%	32µM*
COc1ccc(S(=O)(=O)N2CCOC23CCN(S(=O)(=O)c2cccs2)CC3)cc1	i	i	1%	1%	5%	-9%
Cc1cccc(C(=O)N2CCc3cc(CNS(=O)(=O)c4ccc(F)c(Cl)c4)ccc32)c1	i	i	nt	4%	nt	2%
CC(C)c1cnc2c(c1SCC(=O)Nc1ccc(OC(F)(F)F)cc1)c(=O)n(C)c(=O)n2C	i	i	nt	0%	nt	18%
COC(=O)C1=C(O)CSC1=Nc1ccc(C)cc1	i	nt	0%	0%	9%	16µM*
CCOC(=O)c1cnc2c(ccc3ccccc32)c1Nc1ccc(N(C)C)cc1	i	i	nt	-6%	nt	0%
Cc1ccc(-n2nc(CO)c(C(=O)NCc3cccnc3)n2)cc1	i	i	nt	7.9µM*	nt	14%
O=C(/C=C/c1ccc(Br)cc1)NC(=S)NNC(=O)c1ccco1	i	i	-4%	2%	22µM*	5.6µM*
COc1nc(-c2ccc(C)cc2)ccc1-c1noc(-c2ccccc2Br)n1	i	i	nt	20%	nt	16%
SMILES	Abeta rescue	FUS suppressor	Mm-Cpn inhibitor	ClpP mod	aSyn rescue	TDP-43 yeast inh
O=C(NCc1ccccc1)C1C(c2ccc3c(c2)OCO3)=Nc2ccccc2N1C(=O)c1ccccc1 (stereo not drawn)	i	i	nt	-15%	-1%	13µM*
Cc1cccc(NNC(=S)Nc2c(C)cccc2C)c1	7.1µM*	i	-1%	nt	12%	?
Cc1ccccc1NC(=S)NCCSc1ccc(Cl)cc1	i	i	2%	nt	1%	18µM*
Cc1ccc(C)c(CN2C(=O)NC3(CCCCCC3)C2=O)c1	?	i	0%	-1%	0%	22µM*
O=C(CSc1nccn1-c1ccccc1)c1ccc(Cl)cc1	i	i	-2%	4%	-1%	-10%
COc1cccc(-c2cc(N3CCN(C(=O)c4ccoc4)CC3)n3nc(-c4cccc(Cl)c4)cc3n2)c1	i	i	nt	-24%	7%	3.5µM*
CCCCn1c(NC(=O)CC)c(C#N)c2nc3ccccc3nc21	i	i	0%	16µM*	-9%	15%
C/C(=N\NC(=S)NCc1ccccc1)c1ccccc1	3.5µM*	i	-1%	nt	-5%	0%
Cc1ccc(S(=O)(=O)N(C)C[C@@H]2OCCCC[C@@H](C)Oc3ccc(NS(=O)(=O)c4c(C)noc4C)cc3C(=O)N([C@H](C)CO)C[C@@H]2C)cc1	i	16µM*	nt	-1%	3%	11%
CN(C)c1cccc(NC(=O)C2Cc3c(-c4ccc(Cl)cc4)ccnc3O2)c1 (stereo not drawn)	i	?	nt	-18%	13%	?
COc1ccc(Cl)cc1NC(=O)c1c(NCc2cccs2)sc2c1CCC(C)C2 (stereo not drawn)	i	i	nt	-1%	nt	27%
COc1ccc(/C=N/NC(=O)c2cccnc2)cc1CSc1nc2ccccc2s1	i	nt	-16%	-20%	0%	13µM*
CC1=CC(C)C2C(=O)N(c3ccccc3)NC(=O)C2C1 (stereo not drawn)	i	i	-1%	16µM*	7%	7%
Cn1c2ccccc2c(=O)c2cc(C#CC3=CCCCC3)ccc21	i	?	-17%	4%	15%	9%
COCC(=O)Nc1nc2n(n1)C(c1ccc(OC)cc1)CC(c1ccc(OC)cc1)N2 (stereo not drawn)	i	i	0%	-2%	2%	-8%
COc1nc(-c2cccs2)cc(-c2ccc(C)cc2)c1C#N	i	i	1%	4µM*	1%	-9%
